# Laboratory results from PubChem BioAssay AID686978 (National Center for Advancing Translational Sciences (NCATS), 2013).
# Hit rate of the full screen: of about 420,000 compounds, about 64,000 (15%) were called active. Inconclusive results (about 27%) are left out. The call rests on the fitted dose curve; in most records, active means well fitted inhibition curve with a large enough effect; inconclusive means small, poorly fitted or top-dose-only effect; inactive means flat fitted curve, though single readings scatter. Only a sample is shown. Where a call stands in place of a potency, no number is given.
# Assay: qHTS for Inhibitors of human tyrosyl-DNA phosphodiesterase 1 (TDP1): qHTS in cells in absence of CPT; further: nearly all actives have a fitted effect of over 55% in size
# Conditions: DT40 Tdp1-/- hTDP1 cells, no CPT, ATP luminescence, 48 h; activity change, negative = growth inhibition: at 46.2 µM (top of the series)
# How it was run: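 A cellular qHTS used chicken DT40 cells lacking endogenous Tdp1 but carrying stably transfected human TDP1. Compounds were applied without camptothecin, and cell growth kinetics were judged by ATP-dependent luminescence after ≥48 hr.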
# Potency means the concentration at half of the fitted maximal effect.
row,Structure (SMILES),Potency
1,COc1cc(-c2cc3n(C)c(C)c(CCC(=O)Nc4ccc(F)cc4)c(=O)n3n2)cc(OC)c1OC,inactive
2,CCOC(=O)c1ccc(S(=O)(=O)N(CCO)Cc2cc3cc(OC)c(OC)cc3[nH]c2=O)cc1,inactive
3,Cn1c(=O)[nH]c(=O)c2c1nc(NCCCn1ccnc1)n2Cc1cccc(Br)c1,inactive
4,CCCNC(=O)c1cc(C2CCCCN2C(=O)OC)on1 (centres undefined),inactive
5,COc1ccc(N2C(=O)NC(NS(=O)(=O)c3ccc(Cl)cc3)(C(F)(F)F)C2=O)cc1 (centres undefined),inactive
6,CCOC(=O)C1CCCN(C(=O)c2ccc(N(C)C)cc2)CC1 (centres undefined),inactive
7,Cc1c(C(=O)Nc2cccc(Cl)c2)cn2c(nc3ccccc32)c1C#N,11.6 µM (active)
8,CN(Cc1ccccc1)C(=O)c1cc2c(=O)n(C)c3ccccc3c2s1,inactive
9,COC(=O)CN(c1cccc(C(C)=O)c1)S(C)(=O)=O,inactive
10,COc1ccccc1NC(=O)CCCc1c[nH]c2ccccc12,inactive
11,Cc1cc(Nc2ccccc2)n(CCC#N)n1,inactive
12,CC(=O)Nc1ccc(NC(=O)CSc2ncnc3c2cnn3Cc2ccccc2)cc1,inactive
13,CCOc1cc(N2CCOCC2)c(OCC)cc1NC(=O)COc1cccc(Cl)c1,2.59 µM (active)
14,CCCCN(C)Cc1c(C)[nH]c2ccc(Cl)cc2c1=O,inactive
15,O=C(NCc1cccnc1)c1ccccc1NC(=O)c1c(F)cccc1F,inactive
16,Cc1cccc(C)c1NC(=O)CSc1nc2c([nH]1)c(=O)n(C)c(=O)n2C,inactive
17,Cc1ccc(C)c(S(=O)(=O)N2CCN(C(=O)Nc3ccccc3)CC2)c1,inactive
18,COc1cccc(N(C(=O)CNC(=O)c2ccco2)C(C(=O)NC2CCCCC2)c2cccnc2)c1 (centres undefined),inactive
19,Cc1cc(-c2n[nH]c(=S)n2/N=C/c2ccco2)n[nH]1,inactive
20,C=CCn1c(COc2cccc3cccnc23)nnc1SCC(=O)OC,inactive
21,O=C(COC(=O)c1ccncc1)Nc1ccc2c(c1)OCO2,inactive
22,CN(C)Cc1c(C#N)c2ccccc2n1C,inactive
23,CC(=O)c1ccc(N2CCN(C(=O)C3CCN(S(=O)(=O)c4ccc5c(c4)CC(C)N5C(=O)C4CC4)CC3)CC2)cc1 (centres undefined),4.11 µM (active)

row,Structure (SMILES),Potency
1,CCCN(CCC)S(=O)(=O)c1ccc(C(=O)Nc2sc3c(c2C(=O)OC)CCN(CC)C3)cc1,20.6 µM (active)
2,CCCC(=O)N1CCC1(C)C(=O)NCc1ccc(C(C)C)cc1 (centres undefined),inactive
3,O=C(N/N=C/c1c[nH]c2ccccc12)c1cc2ccccc2o1,14.6 µM (active)
4,COc1ccc(-c2cc(C(=O)N(C)CC(=O)Nc3ccccc3Cl)c3ccccc3n2)cc1OC,9.2 µM (active)
5,Cc1ccccc1N/N=C/c1ccc(N2CCOCC2)cc1,inactive
6,CCCN(CCC)CCCNC(=O)Cn1cc2c(n1)-c1c(oc(C(=O)N3CCCC3)c1C)CC2,inactive
7,COc1ccc(C(CNCC(=O)Nc2ccccc2F)N(C)C)cc1 (centres undefined),inactive
8,Cc1cc(NC(=O)CSCc2ccccc2C)no1,inactive
9,COc1ccc(CCOC2OC(CO)C(OC(=O)/C=C/c3ccc(O)c(OC)c3)C(O[C@H]3O[C@@H](C)[C@H](O)[C@@H](O)[C@H]3O)C2O)cc1O (some centres undefined),inactive
10,N#Cc1ccc(OCC(=O)Nc2nc(-c3ccccn3)cs2)cc1,1.64 µM (active)
11,Cc1ccc(OCCCC(=O)Nc2ccc(S(=O)(=O)Nc3cc(C)nc(C)n3)cc2)cc1,inactive
12,Cc1ccc(Sc2cc(C(=O)c3ccccc3C(=O)O)ccc2[N+](=O)[O-])cc1,inactive
13,N#Cc1cc2[nH]c(=O)c(=O)[nH]c2cc1[N+](=O)[O-],inactive
14,CCN(CC)C(=O)C1=C(C)N(Cc2ccc(C(C)(C)C)cc2)C(=O)C(CC(=O)NCc2cccc3ccccc23)C1 (centres undefined),16.4 µM (active)
15,Cc1cc(C(C)(C)C)cc(C)c1N,inactive
16,Cc1cccn2cc(-c3cccc(S(=O)(=O)N4CCCCC4)c3)nc12,inactive
17,COc1cc(C(=O)Nc2cc(C(F)(F)F)ccc2-n2cncn2)cc(OC)c1OC,inactive
18,CC(C)C(=O)Nc1ccc(C(=O)NNC(=O)c2cccs2)cc1,inactive
19,NS(=O)(=O)c1cccnc1Nc1cccc(Cl)c1,inactive
20,Nc1cccc2c1C(=O)N(Cc1nnc(-c3ccccc3Br)o1)C2=O,inactive
21,OCCN1CCN(c2nnc(-c3ccccc3)c3ccccc23)CC1,inactive
22,CCOC(=O)C(C)Oc1cccc2c(=O)n(CC(=O)N3CCc4ccccc43)ccc12 (centres undefined),inactive
23,COc1ccccc1NC(=O)CCC(=O)N1CC(C)Oc2ccc(C)cc21 (centres undefined),16.4 µM (active)

row,Structure (SMILES),Potency
1,COc1ccc(CCNC(=O)CCCCn2c(=O)c3ccccc3n(Cc3ccccc3)c2=O)cc1OC,20.6 µM (active)
2,Cc1nn(Cc2ccccc2)c(C)c1C(=O)NCCCN1CCCC1=O,inactive
3,Cc1ccc(OCCC(=O)Nc2ccc(S(=O)(=O)Nc3nccs3)cc2)cc1,inactive
4,COc1ccc(NC(=O)N2CCCC(c3nc(-c4ccc(F)cc4)no3)C2)cc1 (centres undefined),inactive
5,CCn1c(Cc2cccs2)nnc1SCC(=O)c1ccc(C)cc1,14.1 µM (active)
6,Cc1ccc(O/C=C2\OC(=O)c3ccccc32)cc1,inactive
7,Cc1ccc(S(=O)(=O)N(CC(=O)NCCSC2CCCCC2)c2ccccc2F)cc1,18.4 µM (active)
8,CCCC(=O)Nc1ncnc2c1ncn2[C@@H]1O[C@@H]2OP(=O)(O)OC[C@H]2[C@H]1OC(=O)CCC,inactive
9,C=C(C)Cn1c(N2CCCC2)nc2c1c(=O)[nH]c(=O)n2C,inactive
10,Nc1ccccc1C(=O)NC1CCCCNC1=O (centres undefined),inactive
11,CC(C)Cc1nc(Cl)c(C#N)c2c1CCC2,inactive
12,Fc1ccc(Br)cc1/C=N/n1cnnc1,inactive
13,COc1ccc(CNC(=O)C(C)NCc2ccccc2Cl)cc1 (centres undefined),inactive
14,CCOC(=O)NCc1ccc2c(c1)OCO2,inactive
15,CCOc1ccc(CCNC(=O)c2c(C)oc3ncn(C)c(=O)c23)cc1,inactive
16,O=C(Oc1cccnc1)c1cc2ccccc2oc1=O,inactive
17,COc1cc(NS(=O)(=O)c2ccc3ccccc3c2)c2ncccc2c1,7.31 µM (active)
18,Cc1ccc(C)c(N2CCN(S(=O)(=O)c3ccc4c(c3)C(C(C)C)C(=O)N4)CC2)c1 (centres undefined),18.4 µM (active)
19,CCOc1ccc(NC(=O)CCNC(=O)c2ccc(Br)cc2)cc1,inactive
20,COc1cc2nc(SCC(=O)Nc3ccccc3F)n3nc(-c4ccccc4)nc3c2cc1OC,inactive
21,CN1CCN(Cc2nc3cc(NC(=O)COc4ccc([N+](=O)[O-])cc4)ccc3n2C)CC1,inactive
22,Cc1cccc(NC(=O)Cn2c(=O)n(CCC(C)C)c(=O)c3cccnc32)c1,inactive
23,O=C(O)CC1=C(Nc2ccccc2)C(=O)N(c2ccccc2)C1c1ccc(Cl)cc1 (centres undefined),inactive
